This note sets out measurements from PubChem BioAssay (NCATS).

The source made the active and inactive calls. A call without a number means that no potency is given here. The call rests on the fitted dose curve; in most records, active means well fitted activation curve with a large enough effect; inconclusive means small, poorly fitted or top-dose-only effect; inactive means no such curve, though single readings can be large or run the other way.
Potency means the concentration at half of the fitted maximal effect.

The target of this assay is Cytochrome P450 3A4 (Homo sapiens) (UniProt P08684). In words: qHTS Assay for Activators of Cytochrome P450 3A4 (AID 885). Further: nearly all actives have a fitted effect of over 65% in size. To be noted: recombinant CYP3A4, Luciferin-PPXE luminescence, 60 min; series mostly up to 11.4 µM. The method, then: NIH Molecular Libraries Screening Centers Network [MLSCN]
Sequence of Cytochrome P450 3A4 (Homo sapiens) (P08684 whole entry, looked up): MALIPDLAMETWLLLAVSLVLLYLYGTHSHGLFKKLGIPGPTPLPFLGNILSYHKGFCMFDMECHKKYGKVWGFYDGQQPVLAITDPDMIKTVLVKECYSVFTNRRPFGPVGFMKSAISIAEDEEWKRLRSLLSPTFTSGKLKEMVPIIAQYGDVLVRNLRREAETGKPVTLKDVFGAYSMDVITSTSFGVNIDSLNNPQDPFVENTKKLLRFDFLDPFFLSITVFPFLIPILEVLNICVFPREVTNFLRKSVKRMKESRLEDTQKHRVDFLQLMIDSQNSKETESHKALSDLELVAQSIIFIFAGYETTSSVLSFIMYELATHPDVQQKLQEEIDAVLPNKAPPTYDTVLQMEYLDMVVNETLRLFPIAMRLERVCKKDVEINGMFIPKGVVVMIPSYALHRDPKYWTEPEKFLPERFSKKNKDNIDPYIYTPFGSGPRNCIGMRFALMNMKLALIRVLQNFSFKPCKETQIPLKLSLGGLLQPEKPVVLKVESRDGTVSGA
NIH Chemical Genomics Center [NCGC]
The P450 gene superfamily is involved in the metabolism and clearance of xenobiotics. This assay used human CYP3A4 to measure the dealkylation of luciferin-6' phenylpiperazinylyl (Luciferin-PPXE; […]) to luciferin. The luciferin is then measured by luminescence after the addition of a luciferase detection reagent. Luciferin-PPXE concentration in the assay was equal to its KM for CYP3A4. Inhibitors and some substrates limit the production of luciferin, and decrease measured luminescence; activators increase the production of luciferin and luminescence.
NCGC Assay Protocol Summary:
Two uL of enzyme and substrate mix (final concentrations: 20nM CYP3A4, 25uM Luciferin-PPXE, 200mM KPO4) were dispensed into a white, solid bottom 1536-well microtiter plate. 23nL of compound was transferred by a pin tool. The plate was incubated at RT for 10 min. Two uL of an NADPH regeneration solution (Promega supplied reagent) was dispensed and the reaction was allowed to continue for 60 min at RT. Then the reaction was stopped by reconstituted luciferin detection buffer. After another 20 min of incubation the plate was read on the ViewLux (Perkin Elmer) at 60 sec exposure and 2x2 binning. This protocol was carried out with Promega-Glo reagents and further information can be found at http://www.promega.com/tbs/tb325/tb325.pdf. Data were normalized to the to AC100 inhibition (57 uM ketoconazole).
Keywords: P450, CYP2D6, Luciferase, MLSMR, MLSCN, NIH Roadmap, qHTS, NCGC
(In general: In qHTS, concentration-response curves come from the screen itself.)
`CCNc1ncc2nc(C)c(=O)n(Cc3cccc(OC)c3)c2n1`: the Potency result was “inactive”.

`ON(CCc1ccncc1)Cc1ccccc1`: the Potency entry was “inactive”.

For the compound `COc1cc2nc(N3CCN(C(=O)OCc4ccccc4)[C@H](C(=O)NC(C)(C)C)C3)nc(N)c2cc1OC`, the Potency entry is “inactive”.

As to `COc1ncc2nc(-c3ccc(Cl)cc3)c(=O)n(C[C@H]3CCCO3)c2n1`, the Potency result was “inactive”.

As for `COc1ccc(C(=O)N2CCC3(CCCN(C(=O)Nc4cccc(F)c4)C3)CC2)cc1`, the Potency entry is “inactive”.

On to `COCCNc1nc(-c2ccc(C(=O)N(C)C)cc2)nc2ccccc12`, for which the Potency entry was “inactive”.

On to `CN(Cc1cc(Br)cc(Br)c1O)Cc1c(O)ccc2ccccc12`, for which the Potency result was “inactive”.

Turning to `OCCNc1ncnc2nc[nH]c12`, the Potency result was “inactive”.

Turning to `N#CCCn1c(=O)c(CCc2ccccc2)nc2cnc(Oc3ccccc3)nc21`, the Potency entry was “inactive”.

Turning to `CC(C)CO[C@H](c1ccc2c(c1)OCO2)[C@H](C)Br`, the Potency entry was “inactive”.

For `CC(=O)OCC(=O)[C@]12OC(C)(C)O[C@@H]1C[C@H]1[C@H]3CC=C4C[C@@H](O)CC[C@]4(C)[C@H]3CC[C@]12C`, the Potency was 3.16 µM (active).

With `CCNC(=S)NCC`, the Potency entry is “inactive”.

Take `O=C1c2ccccc2N[C@H](c2cc(Cl)cc(Cl)c2O)N1CCc1ccccn1`: the Potency result was “inactive”.

With `CC(C)(C)c1ccc(NS(=O)(=O)c2ccc(N)cc2)cc1`, the Potency result was “inactive”.

In the case of `CCN(CC)c1ccc(N)cc1`, the Potency entry is “inactive”.

`Cc1cc(-c2ccc(N=Nc3cc(S(=O)(=O)O)c4ccccc4c3N)c(C)c2)ccc1N=Nc1cc(S(=O)(=O)O)c2ccccc2c1N`: the Potency result is “inactive”.

Consider `CC(=O)/C(=C\c1ccccc1F)C(=O)c1ccccc1`, for which the Potency result was “inactive”.

Take `O[C@@H](C1=C/C(=C\c2ccncc2)c2ccccc21)c1ccncc1`: the Potency entry was “inactive”.

As to `O=S1(=O)CCN(c2ccccc2CC(c2c[nH]c3ccccc23)c2c[nH]c3ccccc23)CC1`, the Potency entry was “inactive”.

As to `CN(C)C(=O)c1ccc(-c2nc(Nc3ccc(F)cc3)c3ccccc3n2)cc1`, the Potency result is “inactive”.

Consider `ON(CCc1ccccn1)Cc1ccccc1`, for which the Potency result was “inactive”.

As to `CN1CC[C@@]2(CCN3CCc4c(oc5ccccc45)[C@@H]3C2)N(C)C1=O`, the Potency result is “inactive”.

As to `COc1ccc(-n2c(=O)c(C)nc3cnc(Oc4cccc(Cl)c4)nc32)cc1`, the Potency result is “inactive”.

As for `C[C@H]1CCCC=CC2C[C@H](OC(=O)CN(C)C)C[C@@H]2[C@@H](O)/C=C\C(=O)O1` (stereo not given in full), the Potency is 3.98 µM (active).

Consider `Cc1ccc([C@@H](O)c2cnc(C)n2Cc2ccccc2)cc1`, for which the Potency result is “inactive”.

For `CN(C)S(=O)(=O)c1ccc(Nc2ccc(O)c3c2C(=O)c2c([N+](=O)[O-])ccc(O)c2C3=O)cc1`, the Potency entry is “inactive”.

For the compound `Cn1c(=O)c2[nH]c(SCCN3CCOCC3)nc2n(C)c1=S`, the Potency entry was “inactive”.

With `O=C(O)/C=C\C(=O)Nc1ccc2c(c1)C(=O)c1cc(F)ccc1-2`, the Potency entry is “inactive”.

Consider `O=[N+]([O-])c1ccc2c(N=Nc3ccc4ccccc4c3O)c(O)cc(S(=O)(=O)O)c2c1`, for which the Potency entry was “inactive”.

Turning to `CCNc1ncc2nc(CCc3ccccc3)c(=O)n(C)c2n1`, the Potency result was “inactive”.

Turning to `CN[C@]1(C)[C@@H]2CC[C@@H](C2)C1(C)C`, the Potency result is “inactive”.

With `Nc1nc(SCc2ccccc2[N+](=O)[O-])c2[nH]cnc2n1`, the Potency entry is “inactive”.

Regarding `FC(F)(F)c1nc2nc(Cl)c(Cl)nc2n1CCCN1CCOCC1`, the Potency entry is “inactive”.

As to `N/C(CC(=O)Nc1cc(C(F)(F)F)ccc1Cl)=N\O`, the Potency result is “inactive”.

Turning to `FC(F)(F)c1cccc(-c2nc3nc(Cl)c(Cl)nc3[nH]2)c1`, the Potency entry is “inactive”.

For `C/C=C1/C(=O)C[C@H]2[C@@H]3CCC4=CC(=O)CC[C@]4(C)[C@H]3CC[C@]12C`, the Potency was 1 µM (active).

With `CCOC(=O)C1=C(C)NC(=O)N[C@@H]1c1coc2cc(C)cc(C)c2c1=O`, the Potency result was “inactive”.

As to `S=C(S)NCCCn1ccnc1`, the Potency entry is “inactive”.

On to `c1ccc(SC(Sc2ccccc2)c2ccc3c(c2)OCO3)cc1`, for which the Potency entry is “inactive”.

`c1ccc(CSc2nnc3c4ccccc4c4ccccc4c3n2)cc1`: the Potency result is “inactive”.
